Measured values: PubChem BioAssay (NCATS)
Results filed as inconclusive are left out. Values without a mark were called inactive. Calls of active or inactive are those of the source. Calls follow the shape of the dose curve; as a rule, active = well fitted inhibition curve with a large enough effect; inconclusive = small, poorly fitted or top-dose-only effect; inactive = no such curve, though single readings can be large or run the other way.

Assay: qHTS to identify inhibitors of the type 1 interferon - major histocompatibility complex class I in skeletal muscle: primary screen against the NCATS Mechanism Interrogation Plate v5.0 (MIPE) Libary (AID 1347411); also: nearly all actives have a fitted effect of over 65% in size;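 as to activity change, negative = inhibition: plate controls were vehicle for no effect and reference inhibitor for full effect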
Conditions: iHSKM cells + IFN-b, HiBiT-tagged MHC-I luminescence, 24 h; series mostly up to 45.8 µM; activity change, negative = inhibition: at the top concentration
Method in brief: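 Seed engineered human myoblasts (HLA-B HiBit) in medium without dexamethasone containing 4 ng/ml IFN-beta; after 1 hr add compound titrations (top 46 uM final). Incubate 24 hrs at 37 C, lyse 10 min with HiBiT reagent, read luminescence.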
Potency is read from the fitted curve at half-maximal effect.

| SMILES | activity change, negative = inhibition | Potency |
| --- | --- | --- |
| CCOC(=O)Nc1ccc(NCc2ccc(F)cc2)nc1N | 2.31% | – |
| Clc1ccc2nsnc2c1NC1=NCCN1 | -4.76% | – |
| CN(C)CCCN1c2ccccc2CCc2ccc(Cl)cc21 | 30.6% | – |
| C[C@](N)(Cc1ccc(O)c(O)c1)C(=O)O | -12% | – |
| CC[N+](CC)(CC)CCOc1cccc(OCC[N+](CC)(CC)CC)c1OCC[N+](CC)(CC)CC | -1.67% | – |
| NC(=O)NO | 6.04% | – |
| OCCN(CCO)c1nc(N2CCCCC2)c2nc(N(CCO)CCO)nc(N3CCCCC3)c2n1 | -5.58% | – |
| COc1ccc(C2CNC(=O)C2)cc1OC1CCCC1 (stereo unspecified) | 15.5% | – |
| CN(Cc1cnc2nc(N)nc(N)c2n1)c1ccc(C(=O)N[C@@H](CCC(=O)O)C(=O)O)cc1 | 5.84% | – |
| Nc1nc2c(ncn2COC(CO)CO)c(=O)[nH]1 | 10.2% | – |
| O=c1[nH]cc(F)c(=O)[nH]1 | 4.52% | – |
| NC(=O)OCC(COC(N)=O)c1ccccc1 | 10.7% | – |
| Nc1c2c(nc3ccccc13)CCCC2 | -14.4% | – |
| CC(C)(C)C(=O)Oc1ccc(S(=O)(=O)Nc2ccccc2C(=O)NCC(=O)O)cc1 | 0.468% | – |
| CC1COc2c(N3CCN(C)CC3)c(F)cc3c(=O)c(C(=O)O)cn1c23 (stereo unspecified) | 1.23% | – |
| C[C@H]1c2cccc(O)c2C(O)=C2C(=O)[C@]3(O)C(O)=C(C(N)=O)C(=O)[C@@H](N(C)C)[C@@H]3[C@@H](O)[C@@H]21 | -15.2% | – |
| CCOC(=O)c1ncn2c1CN(C)C(=O)c1cc(F)ccc1-2 | -11.9% | – |
| O=C1c2c(O)ccc(O)c2C(=O)c2c(NCCNCCO)ccc(NCCNCCO)c21 | – | 930 nM (active) |
| CCC1(C)CC(=O)NC1=O (stereo unspecified) | 10.5% [at 91.7 µM] | – |
| Cc1ccc(C(=O)Nc2ccc(S(=O)(=O)O)c3cc(S(=O)(=O)O)cc(S(=O)(=O)O)c23)cc1NC(=O)c1cccc(NC(=O)Nc2cccc(C(=O)Nc3cc(C(=O)Nc4ccc(S(=O)(=O)O)c5cc(S(=O)(=O)O)cc(S(=O)(=O)O)c45)ccc3C)c2)c1 | -21.1% [at 15.5 µM] | – |
| Nc1nnc(-c2cccc(Cl)c2Cl)c(N)n1 | -6.81% | – |
